Screening data deposited in PubChem BioAssay by Broad Institute.
This is one part of a sample in which hits are shown more often than they occur.
miR122 inh: activators of miR-122 sensor in Huh7 cells; activation, % at 12.5 µM; 0.14% of 340,000 active; Huh7 psiCHECK-miR122 Renilla luciferase sensor, 48 h;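 active means mean activation of 30% or more, with every replicate also reaching 30%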;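 further: higher luciferase signal means stronger suppression of miR-122 activity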
A number is an active result.

Results for CNC[C@@H]1Oc2cc(C#C[C@H](C)O)ccc2S(=O)(=O)N([C@H](C)CO)C[C@H]1C ?
miR122 inh: inactive

Results for CC(C)(CNC(=S)NCCc1ccccc1)CNC(=S)NCCc1ccccc1 ?
miR122 inh: inactive

How did O=C(C1CCCCC1)N1C[C@H]2[C@@H](c3ccccc31)[C@@H](CO)N2C(=O)c1ccccc1 do in these assays?
miR122 inh: inactive

Results for Cc1cccc(NC(=O)Nc2ccc3c(c2)C(=O)N(C)[C@@H]2CC[C@@H](CC(=O)NCc4ccccc4Cl)O[C@H]2CO3)c1 ?
miR122 inh: 55.0

Results for CCNC(=O)C[C@@H]1CC[C@@H]2[C@@H](COc3ccc(NC(=O)C4CCCCC4)cc3C(=O)N2C)O1 ?
miR122 inh: 33.3

Results for O=C(Cc1ccccc1)N1C[C@H]2[C@@H](c3ccccc31)[C@@H](CO)N2C(=O)C1CCCCC1 ?
miR122 inh: inactive

Results for C/C=C/c1cnc2c(c1)C(=O)N([C@H](C)CO)C[C@@H](C)[C@H](CN(C)CC1CCOCC1)O2 ?
miR122 inh: inactive

Results for CC(C)CC#Cc1cnc2c(c1)C(=O)N([C@@H](C)CO)C[C@@H](C)[C@H](CN(C)C(=O)Nc1cccc(F)c1)O2 ?
miR122 inh: inactive

What do the screens show for `CCCN(C)C[C@@H]1Oc2cc(C#Cc3ccccc3F)ccc2S(=O)(=O)N([C@@H](C)CO)C[C@H]1C`?
miR122 inh: inactive

How did C[C@@H]1CN([C@@H](C)CO)C(=O)c2cc(-c3ccccc3F)cnc2O[C@@H]1CN(C)Cc1ccccc1F do in these assays?
miR122 inh: inactive

Results for CCCC#Cc1ccc2c(c1)O[C@H](CN(C)C(=O)c1ccncc1)[C@H](C)CN([C@@H](C)CO)S2(=O)=O ?
miR122 inh: 31

What do the screens show for `C/C=C/c1ccc2c(c1)O[C@H](CN(C)S(C)(=O)=O)[C@H](C)CN([C@H](C)CO)S2(=O)=O`?
miR122 inh: inactive

How did C[C@H]1CN([C@@H](C)CO)C(=O)c2cc(C#Cc3ccccc3F)cnc2O[C@H]1CN(C)C(=O)Cc1ccncc1 do in these assays?
miR122 inh: inactive

What do the screens show for `CC(OC(=O)c1cccc(S(=O)(=O)Nc2cccc(C(F)(F)F)c2)c1)C(=O)Nc1ccc2c(c1)OCCO2` (stereo not drawn)?
miR122 inh: inactive

What do the screens show for `CCC(=O)Nc1ccc2c(c1)OC[C@@H](C)N(C(=O)c1ccccc1F)C[C@H](C)[C@@H](OC)CN(C)C2=O`?
miR122 inh: inactive

How did Cc1cc(CN(C)C(=O)c2cc(COc3ccc4ncccc4c3)on2)on1 do in these assays?
miR122 inh: 35.1

Results for C[C@H]1CN([C@@H](C)CO)S(=O)(=O)c2ccc(-c3cccc(C#N)c3)cc2O[C@H]1CN(C)Cc1ccccn1 ?
miR122 inh: inactive

What do the screens show for `CNC[C@@H]1Oc2cc(C#Cc3cccc(OC)c3)ccc2S(=O)(=O)N([C@@H](C)CO)C[C@@H]1C`?
miR122 inh: 49

What do the screens show for `CC(=O)N(C)C[C@@H]1Oc2cc(C#C[C@H](C)O)ccc2S(=O)(=O)N([C@@H](C)CO)C[C@H]1C`?
miR122 inh: inactive

Results for CCCNC(=O)N(C)C[C@@H]1Oc2cc(C#CCOC)ccc2S(=O)(=O)N([C@@H](C)CO)C[C@@H]1C ?
miR122 inh: inactive

What do the screens show for `C[C@@H]1CN([C@@H](C)CO)S(=O)(=O)c2ccc(C#Cc3cccc(F)c3)cc2O[C@H]1CN(C)C(=O)CN1CCOCC1`?
miR122 inh: inactive

What do the screens show for `C[C@@H]1CN([C@@H](C)CO)C(=O)Cc2cc(NC(=O)c3ccncc3)ccc2O[C@H]1CN(C)Cc1ccc(-c2ccccc2)cc1`?
miR122 inh: 31.5

How did CCCC(O)C#Cc1cnc2c(c1)C(=O)N([C@H](C)CO)C[C@H](C)[C@H](CN(C)C(=O)Nc1ccc(F)cc1)O2 (stereo partly drawn) do in these assays?
miR122 inh: inactive

Results for C[C@@H]1CN([C@H](C)CO)C(=O)c2cc(C#CC3CC3)cnc2O[C@H]1CN(C)Cc1ccncc1 ?
miR122 inh: inactive

Results for C[C@H]1CN([C@@H](C)CO)C(=O)c2cc(/C=C/c3ccccc3)cnc2O[C@H]1CN(C)C(=O)C1CCC1 ?
miR122 inh: inactive

What do the screens show for `Cc1ccc(C2CN=NC23CCc2ccccc2C3=O)cc1` (stereo not drawn)?
miR122 inh: 50.6

Results for COCC#Cc1ccc2c(c1)O[C@@H](CN(C)C(=O)C1CCOCC1)[C@H](C)CN([C@H](C)CO)S2(=O)=O ?
miR122 inh: inactive

Results for C[C@@H]1CN([C@H](C)CO)S(=O)(=O)c2ccc(C#Cc3ccncc3)cc2O[C@@H]1CN(C)C(=O)c1ccncc1 ?
miR122 inh: inactive

How did C[C@H]1CN([C@@H](C)CO)C(=O)c2cc(-c3cccc(F)c3)cnc2O[C@H]1CN(C)C(=O)c1cccc(F)c1 do in these assays?
miR122 inh: inactive

What do the screens show for `COc1ccc(NC(=O)Nc2ccc3c(c2)OC[C@@H](C)NC[C@H](C)[C@@H](OC)CN(C)C3=O)cc1`?
miR122 inh: inactive

Results for C[C@H]1CN([C@@H](C)CO)C(=O)c2cc(/C=C/c3ccccc3)cnc2O[C@@H]1CN(C)C(=O)Cc1ccccn1 ?
miR122 inh: inactive

How did CC(C)NC(=O)Nc1ccc2c(c1)CC(=O)N([C@H](C)CO)C[C@@H](C)[C@@H](CN(C)Cc1ccc(Oc3ccccc3)cc1)O2 do in these assays?
miR122 inh: inactive

What do the screens show for `C[C@H](CO)N1C[C@H](C)[C@@H](CN(C)C(=O)Cc2ccncc2)Oc2ncc(C#Cc3ccccc3F)cc2C1=O`?
miR122 inh: inactive

What do the screens show for `COc1cccc(C#Cc2ccc3c(c2)O[C@@H](CN(C)C(C)=O)[C@@H](C)CN([C@@H](C)CO)S3(=O)=O)c1`?
miR122 inh: inactive

Results for COc1ccc(NC(=O)Nc2ccc3c(c2)OC[C@@H](C)NC[C@@H](C)[C@@H](OC)CN(C)C3=O)cc1 ?
miR122 inh: inactive

How did CCC(=O)Nc1ccc2c(c1)OC[C@H](C)NC[C@@H](C)[C@@H](OC)CN(C)C2=O do in these assays?
miR122 inh: inactive

How did CCNC(=O)C[C@@H]1CC[C@H]2[C@@H](COc3ccc(NC(=O)Nc4ccc(F)cc4)cc3C(=O)N2C)O1 do in these assays?
miR122 inh: 50.0

What do the screens show for `C[C@@H]1CN([C@@H](C)CO)S(=O)(=O)c2ccc(C#CC3CC3)cc2O[C@H]1CN(C)C(=O)C1CC1`?
miR122 inh: inactive

What do the screens show for `O=C(C1CCCCC1)N1C[C@@H]2[C@H](c3ccccc31)[C@H](CO)N2Cc1ccccc1Cl`?
miR122 inh: 40

What do the screens show for `CCCC#Cc1cnc2c(c1)C(=O)N([C@@H](C)CO)C[C@H](C)[C@@H](CN(C)C(=O)C1CC1)O2`?
miR122 inh: inactive

How did Cc1ccc(S(=O)(=O)N(C)C[C@@H]2Oc3cc(C#CC4CCCC4)ccc3S(=O)(=O)N([C@H](C)CO)C[C@@H]2C)cc1 do in these assays?
miR122 inh: inactive

What do the screens show for `CCCCN1C=C(C(=O)OC)C(c2ccccc2C(F)(F)F)C(C(=O)OC)=C1`?
miR122 inh: 31

How did C[C@H]1CN([C@@H](C)CO)C(=O)c2cc(C#CC(C)(C)O)cnc2O[C@H]1CN(C)C(=O)C1CC1 do in these assays?
miR122 inh: inactive

What do the screens show for `CN1C(=O)c2cc(NC(=O)Nc3ccccc3F)ccc2OC[C@@H]2O[C@@H](CC(=O)NCc3ccc(-c4ccccc4)cc3)CC[C@H]21`?
miR122 inh: 47.8

What do the screens show for `c1ccc(CCNc2nnnn2-c2ccccc2)cc1`?
miR122 inh: 45.5

What do the screens show for `CCC(=O)N(C)C[C@@H]1Oc2ncc(C#Cc3ccc(OC)cc3)cc2C(=O)N([C@H](C)CO)C[C@@H]1C`?
miR122 inh: inactive
